The target in assay [1] is Aldehyde dehydrogenase, mitochondrial (Homo sapiens) (UniProt P05091). Put plainly: qHTS for Inhibitors of the Aldehyde Dehydrogenase Family (ALDH2) Primary screen (AID 2061308). Also: nearly all actives have a fitted effect of over 55% in size. In general terms: Quantitative high-throughput screening tests each substance at several concentrations.
In assay [2] the target is Retinaldehyde dehydrogenase 3 (Homo sapiens) (UniProt P47895). The experiment in a line: qHTS for Inhibitors of the Aldehyde Dehydrogenase Family (ALDH1A3) Primary screen (AID 2061315).

Data on 15 compounds can be found in PubChem BioAssay (NCATS).

Inconclusive results are not listed. Entries that show only a call come without a potency. The source made the active and inactive calls. Calls follow the shape of the dose curve; as a rule, active = well fitted curve in the direction sought with a large enough effect; inconclusive = small, poorly fitted or top-dose-only effect, or another doubt; inactive = no such curve, though single readings can be large; an effect the other way counts as inactive or inconclusive.

For the compound `O=S(=O)(c1ccc2c(c1)OCCO2)C1CCC(O)CC1` (stereo not given), the Potency result in assay [1] and in assay [2] was “inactive” each time.

Regarding `COc1cc(OC)cc(N2CCN(C(=S)Nc3cc(C)cc(C)n3)CC2)c1`, the Potency entry in assay [1] and in assay [2] was “inactive” in each case.

Turning to `COc1ccc(C2=Nn3c(nnc3-c3ccccc3Cl)SC2)cc1O[C@H]1CCOC1`, the Potency entry in assay [1] and in assay [2] was “inactive” throughout.

As to `CCn1c(-c2nonc2N)nc2c(C#CCO)ncc(OCCCN)c21`, the Potency result in assay [1] and in assay [2] was “inactive” throughout.

In the case of `COc1ccc(CSc2nc3ncc(Br)cc3[nH]2)cc1F`, the Potency result in assay [1] and in assay [2] was “inactive” in each case.

For `O=C(Nc1ccc2sccc2c1)Nc1nnc(-c2ccncc2)s1`, the Potency entry in assay [1] and in assay [2] was “inactive” in each case.

On to `CC(C)(C)N=Cc1c(-c2ccccc2)no[n+]1[O-]`, for which the Potency entry in assay [1] and in assay [2] was “inactive” in each case.

Consider `COc1cccc(NS(=O)(=O)c2ccc(NCc3cccc(OC)c3O)cc2)c1`, for which the Potency result in assay [1] and in assay [2] was “inactive” in each case.

As to `Cc1cc(C=CC#N)cc(C)c1Nc1nc(Nc2ccc3c(c2)OCO3)c2[nH]cnc2n1`, the Potency result in assay [1] and in assay [2] was “inactive” in each case.

As to `Cc1ccc(NC(=O)CN2C(=O)N/C(=C\c3cccn3-c3ccc(C(=O)NC#N)cc3)C2=O)cc1`, the Potency result in assay [1] and in assay [2] was “inactive” in each case.

With `Cc1ccccc1-c1nc(NCc2ccc(-c3cccnc3)cc2)c2ccccc2n1`, the Potency result in assay [1] and in assay [2] was “inactive” in each case.

Regarding `Cc1ccc(OCCn2c(CCNC(=O)C3CCCC3)nc3ccccc32)cc1`, the Potency result in assay [1] and in assay [2] was “inactive” in each case.

Consider `Cc1ccc(-c2nc3c(c(SCC(=O)Nc4cccc(C(=O)O)c4)n2)Cc2cccc(C)c2O3)cc1`, for which the Potency entry in assay [1] and in assay [2] was “inactive” each time.

On to `O=C(Nc1nc(-c2ccccc2)cs1)c1ccncc1NS(=O)(=O)c1ccc(F)cc1`, for which the Potency result in assay [1] and in assay [2] was “inactive” each time.

On to `Cc1cccc(-n2cnc3cc(C(=O)N4CCC(N5CCOCC5)CC4)ccc32)c1`, for which the Potency entry in assay [1] and in assay [2] was “inactive” throughout.
